# Measured values from the OligoGym collection.
# Molecular target: ROPN1
# Assay: pooled miR-30 sensor sort-seq; sequence = guide strand
# Settings: shRNA
# Further: reference of the scale not given here.
row,Sequence,sensor-assay potency score (higher = more potent)
1,TACAAGAAAATTGATTTTGGGT,0.726
2,TCTGAAGTACAATCATCTCTGT,0.301
3,AACTGGAAGGTGCTGAACGGGA,-0.696
4,TCACTGTGATTATACCATCAGG,-1.52
5,TGAAGTACAATCATCTCTGTAT,0.335
6,ATCAGGGCCAATTACTTCCTGT,-0.778
7,TATGGTCACATGATAAGACCTC,-0.256
8,TCCATGTAGTTTAGCATCCTGC,-1.26

# Molecular target: RORB
# Assay: as above
# Settings: shRNA
row,Sequence,sensor-assay potency score (higher = more potent)
1,TTGTTCTGCTGGCTCCTCCTAA,-0.741
2,TTTAATTTCTTCATAGGTGTGG,0.75
3,TTAATTTCTTCATAGGTGTGGG,0.03
4,TATCTGTTTGATTCCAGTCATG,-1.6
5,TTGATCATTTTGACAGAGCTCC,0.0925
6,ATCATTTTGACAGAGCTCCATG,-1.14
7,TTCCAGTCATGTCAAGTCCTGA,-0.578
8,TTAAACAGTTTCTCTGCCTTGG,0.233
9,TTCACATGTGATGACTCCGTAG,-1.17
10,TTGCTTAAATACCTGCAGCTTC,-0.375
11,TAGGGCAAGACACTTCTGCAGT,-0.56
12,TATAACGGAGGAAACAGTGTAT,0.0235

# Molecular target: RPF2
# Assay: as above
# Settings: shRNA
row,Sequence,sensor-assay potency score (higher = more potent)
1,TAATTTATAAAGGTCATCCGAT,-0.21
2,ATAATCTTCTGTTACATCGAAA,-0.564
3,TTACATCGAAATCATCGCCAGC,-0.787
4,TTTGCTTAGGTCTTGCTTCTGC,0.678
5,TCTTTTTATATAGTACACCGTA,-0.652
6,TTTCAGTGCATACACATCTTTA,-0.778
7,TTAAGTACTTTTGTCACTGTTG,-0.124
8,TTAGTCTTCTATAATCTTCTGT,0.354
9,TTCAACAGCAACTTATAGCTTC,0.301
10,TTATATAGTACACCGTATGGTT,-0.793
11,TTGTAGTTTGCTTAGGTCTTGC,-0.359
12,TAGTCTTCTATAATCTTCTGTT,-0.606

# Molecular target: RPL19
# Assay: as above
# Settings: shRNA
row,Sequence,sensor-assay potency score (higher = more potent)
1,TTACCTATGCCCATGTGCCTGC,-0.132
2,ATTGGCTGTACCCTTCCGCTTA,-0.619
3,ATTGGGGTCTAACCAGACCTTC,-1.59
4,TTGATGATCTCCTCCTTCTTGG,0.222
5,TGTTTTTGAACACATTCCCCTT,-1.21
6,TAAAGTCTTGATGATCTCCTCC,0.336
7,TACAGGCTGTGATACATGTGGC,-1.14
8,TTTTTGAACACATTCCCCTTCA,-0.0211
